{"source": "the supplement of paper PMC8728848", "binders": {"B1": {"name": "SIGNR8 (Mus musculus) (protein)", "chain": "MAGEPEFHQSKNHEEEVTSGEQGFAEHDPEGLICSSKSLQGHLTQVPWLLLLLISLGLFLLMLATLVQVSRIRAYSQGQTQDQQGSSSLDKVAVPREQTHSGLEQIQQIQQQLTQFNASLAGLCRPCPWDWELFQGSCYLFSRTLGSWETSASSCEDLGAHLVIVNSVSEQRFMKYWNVRKNQRSWIGLSDHIHEGSWQWVDGSALKFSFWKEGEPNNDGDEDCVELFMDDWNDNKCTEQNFWVCEQPSAPCPHH"}, "B2": {"name": "R410P1E11 (Tachypleus tridentatus), TAL2_TACTR (protein)", "chain": "MEKGTPPTHDSDNWMGRAKEIGNGGWDQFQFLFFDPNGYLYAVSNDKLYKASPPQSDTDNWIARATEIGSGGWSGFKFLFFHPNGYLYAVRGQRFYKALPPVSNQD"}}, "assay_in_all_cases": "glycan array binding signal (z-score within array); higher = stronger binding", "conditions_in_all_cases": "glycan notation: IUPAC condensed, linker removed", "key": {"Fuc(a1-2)[Gal(a1-3)]Gal": {"molecular_target": "Fuc(a1-2)[Gal(a1-3)]Gal", "summary_of_the_method": "(§1)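 Negative Z-scores can be read as non-binding. The Z-score is calculated within each array and then averaged across arrays of one protein sequence at different concentrations or buffers and across linkers. Arrays, 3228 in all, were curated from the Consortium for Functional Glycomics database and kept only where the protein sequence was available.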"}, "[1]": {"molecular_target": "Fuc(a1-2)[Gal(a1-4)]Gal(b1-4)GlcNAc", "summary_of_the_method": "as §1"}, "[2]": {"molecular_target": "Fuc(a1-2)[GalNAc(a1-3)]Gal(b1-4)[Fuc(a1-3)]GlcNAc", "summary_of_the_method": "as §1"}, "[3]": {"molecular_target": "Fuc(a1-3)[Gal(b1-4)]GlcNAc(b1-4)Gal(b1-4)[Fuc(a1-3)]GlcNAc", "summary_of_the_method": "as §1"}, "[4]": {"molecular_target": "Fuc(a1-3)[GalNAc(b1-4)]GlcNAc", "summary_of_the_method": "as §1"}, "Gal(a1-3)Gal": {"molecular_target": "Gal(a1-3)Gal", "summary_of_the_method": "as §1"}, "Gal(a1-3)Gal(b1-4)GlcNAc": {"molecular_target": "Gal(a1-3)Gal(b1-4)GlcNAc", "summary_of_the_method": "as §1"}, "[5]": {"molecular_target": "Gal(a1-3)[Gal(a1-4)]Gal(b1-4)GlcNAc", "summary_of_the_method": "as §1"}, "Gal(b1-3)Gal": {"molecular_target": "Gal(b1-3)Gal", "summary_of_the_method": "as §1"}, "[6]": {"molecular_target": "Gal(b1-3)GalNAc(b1-4)[Neu5Ac(a2-3)]Gal(b1-4)Glc", "summary_of_the_method": "as §1"}, "[7]": {"molecular_target": "Gal(b1-3)GlcNAc(b1-3)Gal(b1-4)Glc", "summary_of_the_method": "as §1"}, "[8]": {"molecular_target": "Gal(b1-3)[Neu5Ac(b2-6)]GalNAc", "summary_of_the_method": "as §1"}, "[9]": {"molecular_target": "Gal(b1-4)GlcNAc(b1-3)Gal(b1-4)GlcNAc(b1-3)Gal(b1-4)GlcNAc", "summary_of_the_method": "as §1"}, "[10]": {"molecular_target": "Gal(b1-4)GlcNAc(b1-6)[Gal(b1-3)]GalNAc", "summary_of_the_method": "as §1"}, "GalNAc(a1-3)Gal": {"molecular_target": "GalNAc(a1-3)Gal", "summary_of_the_method": "as §1"}, "[11]": {"molecular_target": "GlcNAc(b1-3)Gal(b1-4)GlcNAc", "summary_of_the_method": "as §1"}, "Man(a1-3)[Man(a1-6)]Man": {"molecular_target": "Man(a1-3)[Man(a1-6)]Man", "summary_of_the_method": "as §1"}, "[12]": {"molecular_target": "Neu5Ac(a2-3)Gal(b1-3)[Fuc(a1-4)]GlcNAc(b1-3)Gal(b1-4)[Fuc(a1-3)]GlcNAc", "summary_of_the_method": "as §1"}, "[13]": {"molecular_target": "Neu5Ac(a2-3)[GalNAc(b1-4)]Gal(b1-4)Glc", "summary_of_the_method": "as §1"}, "[14]": {"molecular_target": "Neu5Ac(a2-3)[GalNAc(b1-4)]Gal(b1-4)GlcNAc", "summary_of_the_method": "as §1"}, "Neu5Ac(a2-6)Gal(b1-4)Glc": {"molecular_target": "Neu5Ac(a2-6)Gal(b1-4)Glc", "summary_of_the_method": "as §1"}, "[15]": {"molecular_target": "Fuc(a1-2)Gal6S(b1-4)GlcNAc", "summary_of_the_method": "as §1"}, "[16]": {"molecular_target": "Fuc(a1-2)[Gal(a1-3)]Gal(b1-4)Glc", "summary_of_the_method": "as §1"}, "[17]": {"molecular_target": "Fuc(a1-2)[GalNAc(a1-3)]Gal(b1-4)GlcNAc", "summary_of_the_method": "as §1"}, "[18]": {"molecular_target": "Fuc(a1-2)[GalNAc(a1-4)]Gal(b1-4)GlcNAc", "summary_of_the_method": "as §1"}, "Fuc(a1-4)GlcNAc": {"molecular_target": "Fuc(a1-4)GlcNAc", "summary_of_the_method": "as §1"}, "Gal(a1-4)Gal(b1-4)Glc": {"molecular_target": "Gal(a1-4)Gal(b1-4)Glc", "summary_of_the_method": "as §1"}, "Gal(b1-3)Gal(b1-4)GlcNAc": {"molecular_target": "Gal(b1-3)Gal(b1-4)GlcNAc", "summary_of_the_method": "as §1"}, "[19]": {"molecular_target": "Gal(b1-3)[Neu5Ac(a2-6)]GalNAc", "summary_of_the_method": "as §1"}, "[20]": {"molecular_target": "Gal(b1-4)GlcNAc(a1-6)Gal(b1-4)GlcNAc", "summary_of_the_method": "as §1"}, "[21]": {"molecular_target": "Gal(b1-4)GlcNAc(b1-3)Gal(b1-4)[Fuc(a1-3)]GlcNAc(b1-3)Gal(b1-4)[Fuc(a1-3)]GlcNAc", "summary_of_the_method": "as §1"}, "[22]": {"molecular_target": "Gal(b1-4)GlcNAc(b1-3)[Gal(b1-4)GlcNAc(b1-6)]Gal(b1-4)GlcNAc", "summary_of_the_method": "as §1"}, "Gal3S6S(b1-4)GlcNAc6S": {"molecular_target": "Gal3S6S(b1-4)GlcNAc6S", "summary_of_the_method": "as §1"}, "[23]": {"molecular_target": "GlcNAc(a1-3)Gal(b1-4)GlcNAc", "summary_of_the_method": "as §1"}, "[24]": {"molecular_target": "GlcNAc(a1-6)Gal(b1-4)GlcNAc", "summary_of_the_method": "as §1"}, "[25]": {"molecular_target": "Man(a1-2)Man(a1-3)[Man(a1-2)Man(a1-6)]Man(a1-6)[Man(a1-2)Man(a1-2)Man(a1-3)]Man", "summary_of_the_method": "as §1"}, "[26]": {"molecular_target": "Man(a1-3)[Man(a1-6)]Man(a1-6)[Man(a1-3)]Man(b1-4)GlcNAc(b1-4)GlcNAc", "summary_of_the_method": "as §1"}, "[27]": {"molecular_target": "Neu5Ac(a2-3)Gal(b1-3)GalNAc6S", "summary_of_the_method": "as §1"}, "[28]": {"molecular_target": "Neu5Ac(a2-3)Gal(b1-3)GlcNAc(b1-3)Gal(b1-3)GlcNAc", "summary_of_the_method": "as §1"}, "[29]": {"molecular_target": "Neu5Ac(a2-3)GalNAc(b1-4)GlcNAc", "summary_of_the_method": "as §1"}, "Neu5Ac(a2-8)Neu5Ac": {"molecular_target": "Neu5Ac(a2-8)Neu5Ac", "summary_of_the_method": "as §1"}}, "note": "Many of the other results were omitted from the sample, so the strongest signals are more common in it than they were."}
{"binder": "B1", "values": [{"measurement": "glycan array binding signal (z-score)", "setting": "Fuc(a1-2)[Gal(a1-3)]Gal", "value": 2.32}, {"measurement": "glycan array binding signal (z-score)", "setting": "[1]", "value": 3.32}, {"measurement": "glycan array binding signal (z-score)", "setting": "[2]", "value": -0.386}, {"measurement": "glycan array binding signal (z-score)", "setting": "[3]", "value": -0.385}, {"measurement": "glycan array binding signal (z-score)", "setting": "[4]", "value": -0.369}, {"measurement": "glycan array binding signal (z-score)", "setting": "Gal(a1-3)Gal", "value": 2.62}, {"measurement": "glycan array binding signal (z-score)", "setting": "Gal(a1-3)Gal(b1-4)GlcNAc", "value": 3.18}, {"measurement": "glycan array binding signal (z-score)", "setting": "[5]", "value": 4.59}, {"measurement": "glycan array binding signal (z-score)", "setting": "Gal(b1-3)Gal", "value": 4.35}, {"measurement": "glycan array binding signal (z-score)", "setting": "[6]", "value": -0.329}, {"measurement": "glycan array binding signal (z-score)", "setting": "[7]", "value": -0.386}, {"measurement": "glycan array binding signal (z-score)", "setting": "[8]", "value": -0.394}, {"measurement": "glycan array binding signal (z-score)", "setting": "[9]", "value": 1.7}, {"measurement": "glycan array binding signal (z-score)", "setting": "[10]", "value": 2.18}, {"measurement": "glycan array binding signal (z-score)", "setting": "GalNAc(a1-3)Gal", "value": -0.329}, {"measurement": "glycan array binding signal (z-score)", "setting": "[11]", "value": -0.398}, {"measurement": "glycan array binding signal (z-score)", "setting": "Man(a1-3)[Man(a1-6)]Man", "value": -0.373}, {"measurement": "glycan array binding signal (z-score)", "setting": "[12]", "value": -0.393}, {"measurement": "glycan array binding signal (z-score)", "setting": "[13]", "value": -0.4}, {"measurement": "glycan array binding signal (z-score)", "setting": "[14]", "value": -0.4}, {"measurement": "glycan array binding signal (z-score)", "setting": "Neu5Ac(a2-6)Gal(b1-4)Glc", "value": -0.394}]}
{"binder": "B2", "values": [{"measurement": "glycan array binding signal (z-score)", "setting": "[15]", "value": -0.187}, {"measurement": "glycan array binding signal (z-score)", "setting": "[16]", "value": -0.282}, {"measurement": "glycan array binding signal (z-score)", "setting": "[17]", "value": 2.74}, {"measurement": "glycan array binding signal (z-score)", "setting": "[2]", "value": 1.41}, {"measurement": "glycan array binding signal (z-score)", "setting": "[18]", "value": 5.65}, {"measurement": "glycan array binding signal (z-score)", "setting": "Fuc(a1-4)GlcNAc", "value": -0.369}, {"measurement": "glycan array binding signal (z-score)", "setting": "Gal(a1-4)Gal(b1-4)Glc", "value": -0.323}, {"measurement": "glycan array binding signal (z-score)", "setting": "Gal(b1-3)Gal(b1-4)GlcNAc", "value": -0.622}, {"measurement": "glycan array binding signal (z-score)", "setting": "[6]", "value": -0.397}, {"measurement": "glycan array binding signal (z-score)", "setting": "[19]", "value": -0.538}, {"measurement": "glycan array binding signal (z-score)", "setting": "[20]", "value": -0.52}, {"measurement": "glycan array binding signal (z-score)", "setting": "[21]", "value": -0.411}, {"measurement": "glycan array binding signal (z-score)", "setting": "[22]", "value": -0.144}, {"measurement": "glycan array binding signal (z-score)", "setting": "Gal3S6S(b1-4)GlcNAc6S", "value": 0.451}, {"measurement": "glycan array binding signal (z-score)", "setting": "GalNAc(a1-3)Gal", "value": 7.43}, {"measurement": "glycan array binding signal (z-score)", "setting": "[23]", "value": 3.25}, {"measurement": "glycan array binding signal (z-score)", "setting": "[24]", "value": 10.1}, {"measurement": "glycan array binding signal (z-score)", "setting": "[25]", "value": -0.751}, {"measurement": "glycan array binding signal (z-score)", "setting": "Man(a1-3)[Man(a1-6)]Man", "value": -0.45}, {"measurement": "glycan array binding signal (z-score)", "setting": "[26]", "value": -0.483}, {"measurement": "glycan array binding signal (z-score)", "setting": "[27]", "value": -0.515}, {"measurement": "glycan array binding signal (z-score)", "setting": "[28]", "value": 0.008}, {"measurement": "glycan array binding signal (z-score)", "setting": "[29]", "value": 0.139}, {"measurement": "glycan array binding signal (z-score)", "setting": "Neu5Ac(a2-8)Neu5Ac", "value": -0.039}]}
